Molecules are shown by their SMILES. Values joined by “and” are separate entries in the source; they are usually repeats but may differ in a detail not shown here. Identical values can stand only once. Hit rate of the full screen: of about 300,000 compounds, about 3,700 (1.2%) were called active. Roughly 20% stayed inconclusive and do not appear here. Calls follow the shape of the full dose curve; tested in HEK293 cells. What follows is part of a selection rich in actives, with near analogues and random picks from the rest.
% is scaled to controls: 0 for no effect and ±100 for the full control effect; potency is read from the fitted curve at half-maximal effect.

A short description of the assay: qHTS for Inhibitors of binding or entry into cells for Lassa Virus. Also: nearly all actives have a fitted effect of over 50% in size. The settings on record: Lassa virus pseudotype entry inhibition, cell reporter; series mostly up to 37.9 µM; activity change, negative = inhibition: at the top concentration. (qHTS replaces the single test concentration by a dilution series.)
On to `COc1ccc(CC(=O)Nc2nc(-c3ccc(F)c(F)c3)cs2)cc1OC`, for which the Potency was 11.2 µM (active).
Take `O=C(Nc1ccc(O)cc1)c1ccc(NC(=O)c2ccco2)cc1`: the “activity change, negative = inhibition” value was 18.5% (inactive).
As to `COc1ccc(NS(=O)(=O)c2ccc(N3CCOCC3)c(NC(=O)/C=C/C(=O)O)c2)cc1`, the “activity change, negative = inhibition” value was 0.984% (inactive).
In the case of `Cc1cc(S(=O)(=O)Nc2ccc(C(=O)NCC(c3ccco3)N3CCCC3)cc2)ccc1F` (configuration not stated), the “activity change, negative = inhibition” value was 12.3% [at 46.1 µM] (inactive).
Same read-out and setting: the result for `Nc1ncc(-c2cc3ccccc3oc2=O)s1` reads -24.4% (inactive).
Regarding `Cc1cccc(N2CCN(C(=O)CCSCc3ccccc3F)CC2)c1C`, the “activity change, negative = inhibition” value was -19.8% [at 46.1 µM] (inactive).
With `Cc1ccc(-c2csc(NC(=O)c3cnccn3)n2)cc1C`, the “activity change, negative = inhibition” value was -0.439% (inactive).
The same measure, in the same setting: the result for `O=C(NCCSCc1ccccc1)c1ccc(Cl)c(S(=O)(=O)N2CCOCC2)c1` reads 2.76% (inactive).
Turning to `Cc1cccc(C(=O)Nc2ccc(C(=O)N/N=C/c3cccc(C)n3)cc2)c1`, the “activity change, negative = inhibition” value was -11.5% [at 46.1 µM] (inactive).
As for `Cc1ccc(C)c(OCCC(=O)OCC(=O)NC(=O)NCc2ccccc2)c1`, the “activity change, negative = inhibition” value is -18.8% (inactive).
Consider `CCN(c1ccccc1)S(=O)(=O)c1ccc(NC(=O)C(C)(C)C)cc1`, for which the Potency was 14.6 µM (active).
Take `O=C(Nc1ccccc1)Oc1cccc2cccnc12`: the “activity change, negative = inhibition” value was 0.944% (inactive).
Still for that read-out and setting: the value for `O=S(=O)(Nc1ccc2ccccc2c1)N1CCCCC1` was -23.8% [at 46.1 µM] (inactive); that for `Cc1cc(C)c(C=NNc2nc3c([nH]2)c(=O)n(C)c(=O)n3C)c(C)c1` was -2.72% [at 46.1 µM] (inactive).
With `COc1ccc(CCNCc2c(-c3ccccc3)n(C)c3ccccc23)cc1`, the Potency was 8.91 µM (active).
As for `O=C(Nc1ccn(Cc2ccccc2)n1)c1n[nH]c([N+](=O)[O-])c1Cl`, the Potency was 7.31 µM (active).
With `COc1ccc(/C=C(\NC(=O)c2ccc(OCC(C)C)cc2)C(=O)OCc2ccco2)cc1`, the Potency is 12.6 µM (active).
In the case of `O=C(CC1Sc2ccccc2NC1=O)NNc1ccc(Cl)c(Cl)c1` (configuration not stated), the “activity change, negative = inhibition” value is -1.65% [at 46.1 µM] (inactive).
As to `Cc1ccccc1NC(=O)Cn1cc(C(=O)C2CC2)c2ccccc21`, the “activity change, negative = inhibition” value was 9.91% [at 46.1 µM] (inactive).
On the same count and under the same terms, the result for `NC(=O)C1(Nc2ccc(-c3ccccc3)cc2)CCCC1` reads 12.5% (inactive); that for `CCOc1ccc(NS(=O)(=O)c2ccc(C(=O)NC3CCN(Cc4ccccc4)CC3)cc2)cc1`, -15.6% (inactive).
Regarding `CCc1cccc(NC(=O)CN(C)S(=O)(=O)c2ccc3[nH]c4c(c3c2)CCCC4)c1`, the “activity change, negative = inhibition” value was -0.536% [at 46.1 µM] (inactive).
Regarding `O=C1NC(=O)C(CCc2ccccc2)(c2ccccc2)N1` (configuration not stated), the “activity change, negative = inhibition” value is -11.9% (inactive).
On the same count and under the same terms, the value for `O=C(CN1CCN(c2ccc(O)cc2)CC1)NC1CCCc2ccccc21` (configuration not stated) was -29.6% (inactive); that for `NC(N)=N/N=C/c1ccc(Cl)c([N+](=O)[O-])c1` was 10.6% (inactive); that for `CN(Cc1cnccn1)C(=O)c1cc(COc2cccc(C(F)(F)F)c2)on1` was -6.31% [at 46.1 µM] (inactive).
Regarding `CCCCN(CC(=O)Nc1cccc(S(=O)(=O)N2CCCC2)c1)Cc1nc2ccccc2c(=O)[nH]1`, the “activity change, negative = inhibition” value is -17.3% (inactive).
On the same count and under the same terms, the result for `CCNC(=S)N1CCN(c2ncccn2)CC1` reads 3.81% (inactive); that for `CC(C)c1ccc(S(=O)(=O)N2CCN(C(=O)CN3C(=O)NC(C)(c4ccccc4)C3=O)CC2)cc1` (configuration not stated), -6.41% (inactive); that for `COc1ccc(CN2CCN(C(=O)CCC(=O)Nc3nnc(C(C)C)s3)CC2)cc1F`, 3.46% [at 46.1 µM] (inactive).
On to `CC[C@H]1CN2CCc3cc(OC)c(OC)cc3[C@@H]2C[C@@H]1C[C@H]1NCCc2cc(OC)c(OC)cc21`, for which the Potency is 580 nM (active) and 184 nM (active).
Regarding `CC(Sc1nncn1C)C(=O)NCCC1=CCCCC1` (configuration not stated), the “activity change, negative = inhibition” value was 16.2% [at 46.1 µM] (inactive).
Regarding `CC(=O)c1cccc(OCC(=O)OCC(=O)Nc2cc(S(=O)(=O)N3CCCCC3)ccc2C)c1`, the “activity change, negative = inhibition” value was -1.54% (inactive).
Same read-out and setting: the result for `Fc1cc(Br)ccc1NC(=S)Nc1cccnc1` reads -0.674% [at 46.1 µM] (inactive).
Still for that read-out and setting: the value for `Brc1ccc(-c2csc(N/N=C/c3ccc4c(c3)OCO4)n2)cc1` was 7.35% (inactive); that for `CC(C)(C)c1ccc(C(=O)NCCn2c(N)c(C#N)c3nc4ccccc4nc32)cc1` was -18.7% (inactive).
On the same count and under the same terms, the value for `O=C(c1ccc(N2CCOCC2)c([N+](=O)[O-])c1)N1CCN(c2ccccc2F)CC1` was -8.55% (inactive); that for `Cc1ccc(Nc2c(O)nc[nH]c2=O)cc1C` was 29.7% [at 46.1 µM] (inactive).
`C/C(=N\NC(=O)Cc1ccc(F)cc1)c1ccc(F)cc1`: the “activity change, negative = inhibition” value was 0.896% (inactive).
For the compound `CN(CC(=O)NCC(c1ccccc1)N1CCCC1)S(=O)(=O)c1ccc(Cl)cc1` (configuration not stated), the “activity change, negative = inhibition” value is -1.71% (inactive).
Still for that read-out and setting: the result for `Cc1ccc2nc(CNC(=O)c3ccccc3)[nH]c2c1` reads 8.7% [at 46.1 µM] (inactive).
As for `Cc1ccc(-n2c(SCC(=O)Nc3ncc(Cl)cc3Cl)nc3ccccc32)cc1`, the Potency was 0.291 µM (active).
As to `CCOc1ccc(NC(=O)CN(Cc2ccccc2)S(=O)(=O)c2ccc(Cl)cc2)cc1`, the “activity change, negative = inhibition” value was -13.1% [at 46.1 µM] (inactive).
Still for that read-out and setting: the result for `Cc1ccccc1CS(=O)(=O)CC1Nc2ccc(C(=O)NCc3ccc(Cl)cc3)cc2NC1=O` (configuration not stated) reads -11.5% [at 46.1 µM] (inactive).
Still for that read-out and setting: the result for `CC(=NNC(=O)c1ccncc1)c1ccc(Cl)c(Cl)c1` reads 0.42% [at 46.1 µM] (inactive).
On the same count and under the same terms, the value for `Cc1ccc(-n2cnc3cc(C(=O)NCCC4=CCCCC4)ccc32)cc1Cl` was 12.8% [at 46.1 µM] (inactive).
Turning to `COc1ccc(COC(=O)N/N=C(\C)CC(=O)Nc2ccc(Cl)cc2)cc1`, the Potency is 0.141 µM (active).
For `Cc1cccc(N=C2NN=C(c3c[nH]c4ccccc34)CS2)c1`, the Potency is 14.6 µM (active).
Consider `CC(C)(C)C(=O)Nc1cccc(-c2ccc[nH]2)n1`, for which the “activity change, negative = inhibition” value is -16.2% [at 46.1 µM] (inactive).
Regarding `CC(=NNC(=O)c1ccc2nc[nH]c2c1)c1ccc(Br)cc1`, the “activity change, negative = inhibition” value was -8.19% [at 46.1 µM] (inactive).
Consider `COc1ccc(CNC(=O)/C(C#N)=C/c2cccc(OC)c2OC)cc1`, for which the Potency is 3.55 µM (active).
For `Nc1ccc(Oc2ccc(Cl)cc2)cc1`, the “activity change, negative = inhibition” value was -16.1% (inactive).

The record behind these values is PubChem BioAssay AID540256 (National Center for Advancing Translational Sciences (NCATS), 2011).
